Common to all, as to assay: NCI-60 one-dose screen, 48 h (100 = growth as untreated, 0 = no growth, -100 = all killed)
Common to all, as to settings: 10 µM unless noted

The test system of assay [1] is NCI-H23 lung.
Assay [2] concerns NCI-H226 lung.
Assay [3] deals with NCI-H322M lung.
In assay [4] the test system is HOP-62 NSCLC.
Assay [5] concerns NCI-H460 lung.
Assay [6] has as its system HOP-92 NSCLC.
The subject of assay [7] is NCI-H522 lung.
For assay [8], the system named is A549/ATCC NSCLC.
Assay [9] has as its system 786-0 renal.
In assay [10] the test system is COLO 205 colon.

The panel holds about 83,000 compounds, 20% with a hit somewhere; the sample as a whole holds those more often.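 48-hour exposure, single concentration, 96-well plates; percent growth endpoint where 0 means no net growth. Active: below 10.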 Values without a mark were called inactive. Activity calls are given as the source filed them.

`Cc1ccc(OCc2occc2C(=O)N2CCOCC2)cc1`: the growth in assay [1] was 101%; in assay [2], 96.9%; in [3], 106%; in assay [4], -95.9% (active); in [5], 107%; in assay [6], 103%. The growth in [7] is 100%; in assay [8], 109%; in [9], 98.7%; in assay [10] it was 117%.

For `COc1ccc2[nH]cc(/C=N/Nc3ccnc4cc(Cl)ccc34)c2c1`, the growth in assay [1] was -91.8% (active); in assay [2] it was -78.7% (active); in [3], -100% (active); in assay [4], -56.7% (active); in assay [5], -78.1% (active); in assay [6], -91.6% (active). The growth was -62.4% (active) in assay [7], -49.2% (active) in assay [8], -92.3% (active) in assay [9] and -56.7% (active) in [10].

As for `COc1ccc([C@@H]2C(=O)N(c3cc(OC)c(OC)c(OC)c3)[C@H]2c2ccc(OC)c(O)c2)cc1`, the growth in assay [1] is 28.9%; in assay [2] it was 60.2%; in [3], 42.7%; in assay [4] it was 31.3%; in assay [5] it was 4.83% (active); in assay [6] it was 25.1%. Besides, the growth is -39.4% (active) in [7], 29% in assay [8], 6.33% (active) in [9] and -79.3% (active) in assay [10].

With `CC(C)(C)c1cc(NC(=O)Nc2ccc(-c3cn4c5c(sc4n3)CCc3cn(CCCN4CCCCC4)cc3-5)cc2)no1`, the growth in assay [1] is -84.2% (active); in assay [2], 92.6%; in [3] it was -78.8% (active); in [4], -50.3% (active); in assay [5], -69.1% (active); in assay [6], 75.4%. Besides, the growth in assay [7] was -55.3% (active); in assay [8] it was -79.6% (active); in assay [9], -98.1% (active); in assay [10], 5.79% (active).

As for `CNCCN(C)c1ccc(Nc2cc(NC3CC3)n3ncc(C#N)c3n2)cc1NC(C)=O`, the growth is -5.36% (active) in [1]; 10.6% in assay [2]; 10.5% in assay [3]; 13.4% in assay [4]; 8.31% (active) in [5]; -9.1% (active) in assay [6]. The growth in [7] was -35.4% (active); in [8], 12%; in assay [9], 12.8%; in assay [10], 4.36% (active).

On to `CN(C)CCNc1ccc2ncc(C#Cc3cncc(C(=O)Nc4ccc(CN5CCN(C)CC5)c(C(F)(F)F)c4)c3)n2n1`, for which the growth in [1] is -62.4% (active); in [2], 33.4%; in assay [3] it was 6.14% (active); in [4], -37.2% (active); in [5], 9.62% (active); in [6] it was -4.93% (active). Further, the growth in [7] was -61.8% (active); in assay [8], 29.1%; in assay [9] it was 4.34% (active); in assay [10] it was -32.3% (active).

With `CC1=C(C)C(=O)C(Nc2ccc3c(c2)OCCO3)=C(Br)C1=O`, the growth in assay [1] was 85.2%; in assay [2], 85.6%; in assay [3] it was 102%; in [4], 97.6%; in [5] it was 102%; in [6], 68.2%. Moreover, the growth was 96.9% in assay [7], 107% in [8], 105% in assay [9] and 126% in assay [10].

For the molecule `CN1CCN(CCCCCC(=O)Nc2nc(-c3cccc(NS(=O)(=O)c4cccc5c(N(C)C)cccc45)c3)cs2)CC1`, the growth was 65.2% in [1]; 85.9% in [2]; 96% in assay [3]; 90.3% in [4]; 79.3% in assay [5]; 32.4% in assay [6]. The growth in assay [7] is 91.8%; in assay [8], 70.9%; in assay [9] it was 79%; in assay [10] it was 82.4%.

`C/C(=C(\c1ccc(O)cc1)c1ccc(OCCN2CCCCCC2)cc1)c1ccc(Cl)cc1`: the growth in [1] was -80.3% (active); in assay [2], -64.1% (active); in assay [3], -18.9% (active); in assay [4] it was -82.5% (active); in assay [5] it was -55.9% (active); in assay [6], -86.8% (active). For the same molecule, the growth is -86.9% (active) in [7], -72.4% (active) in [8], -77.4% (active) in [9] and -63.4% (active) in [10].

On to `CCCCCc1ccc(S(=O)(=O)Nc2cc(-c3csc(N)n3)ccc2OC)cc1`, for which the growth was 88.7% in assay [1]; 80% in assay [2]; 103% in assay [3]; 108% in assay [4]; 99.5% in [5]; 97.3% in [6]. Besides, the growth is 84.9% in [7], 88% in [8], 99.1% in assay [9] and 117% in [10].

Consider `CCOC(=O)c1c(NC(=O)c2cccc(C(F)(F)F)c2)sc2c3c(ccc12)OCN(C)C3`, for which the growth is 83.6% in [1]; 77.8% in [2]; 18% in assay [3]; -87.6% (active) in [4]; -75.9% (active) in assay [5]; 15.2% in [6]. Moreover, the growth is -15% (active) in assay [7], -77.7% (active) in assay [8], -71.9% (active) in [9] and -57.6% (active) in assay [10].

`C#C[C@]1(O)CC[C@H]2[C@@H]3CC=C4c5sc(N(C)c6ccccc6)nc5CC[C@]4(C)[C@H]3CC[C@@]21C`: the growth in [1] is 86.6%; in assay [2] it was 96.4%; in [3], 103%; in [4], 101%; in assay [5], 61.9%; in assay [6] it was 139%. For the same molecule, the growth in assay [7] is 87.2%; in assay [8], 69%; in assay [9] it was 57.1%; in assay [10], 66.8%.

With `COc1cccc2c1C=CC1(O2)Oc2cccc(OC)c2C=C1C` (stereo not given), the growth in assay [1] was 34.8%; in [2] it was 57.4%; in assay [3] it was 46.1%; in [4] it was 55.9%; in [5] it was 7.1% (active); in assay [6] it was -5.13% (active). Also, the growth was 12.6% in assay [7], 25.1% in assay [8], 26.9% in assay [9] and 16.6% in assay [10].

The values above are taken from PubChem BioAssay (NCI).
